# Assay results reported in PubChem BioAssay (EPA / NIEHS).
# Results filed as inconclusive are left out. The source made the active and inactive calls. Rule for the calls: active = hit-call score of the fitted dose curve at least 0.9, where 1 is the maximum; inconclusive = response in the unintended direction; inactive = score below 0.9.
# Experiments:
# [1] = Tanguay_ZF_120hpf_TR_legacy: (Legacy) Oregon State University Tanguay Lab 120 Hour Post-fertilization zebrafish Assay for Touch Response (AID 2283667)
# Outline: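 5D WT embryos; static exposure to 120 hpf, 28C, sealed/dark; DMSO 0.64% v/v final. TR scored present/absent; dead embryos excluded. Pos ctrl 5uM trimethyltin chloride.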
# [2] = read-out: alkyl and aryl transferase (GSTA2), GSTA2 (gene 2939); assay: CLD_GSTA2_6hr: CellzDirect (CLD) Gene Expression Assay for alkyl and aryl transferase (GSTA2) at 6 hours (AID 2283666)
# Description: (§1) CLD_6hr is a cell-based, multiplexed-readout assay that uses hepatocyte, a human liver primary cell, with measurements taken at 6 hours after chemical dosing in a 96-well plate.CLD_GSTA2_6hr is one of 16 assay component(s) measured or calculated from the CLD_6hr assay. It is designed to make measurements of mRNA induction, a form of inducible reporter, as detected with chemiluminescence signals by Quantitative Nuclease Protection Assay (qNPA) technology.Data from the assay component CLD_GSTA2_6hr was analyzed at the endpoint, CLD_GSTA2_6hr, in the positive analysis fitting direction relative to DMSO as the negative control and baseline of activity. Using a type of inducible reporter, gain-of-signal activity can be used to understand changes in the reporter gene as they relate to the gene GSTA2. Furthermore, this assay endpoint can be referred to as a primary readout. To generalize the intended target to other relatable targets, this assay endpoint is annotated to the transferase intended target family, where subfamily is alkyl and aryl transferase.
# Human hepatocyte cultures were treated daily for two consecutive days with fresh dosing solutions containing appropriate concentrations of the 320 ToxCast chemicals (chemical identities were blinded to CellzDirect and other ToxCast collaborators), vehicle control (0.2% DMSO), and positive control inducers as summarized in Table 1. […] These replicate data, coupled with internal replicates designed within the blinded ToxCast chemical library, provided additional data to evaluate interindividual differences between hepatocyte preparations and their potential impact on chemical profiles.Cell morphology and integrity were evaluated using phase-contrast microscopy as an indicator of hepatocyte cell health (Tyson & Green, 1987). Cultures for each treatment group (i.e., media, vehicle [0.2% DMSO], positive control inducers [multiple concentrations], and the ToxCast chemicals [multiple concentrations]) were observed and cell morphology was assessed relative to vehicle control cultures at each harvest time point (0, 6, 24, or 48 h). […] Images were evaluated at the conclusion of the study to assess changes in cell integrity and account for the effects of chemical exposure on uncharacteristic changes in concentration-dependent gene expression profiles. […]
# [3] = read-out: sulfotransferase (SULT2A), SULT2A1 (gene 6822); assay: CLD_SULT2A_6hr: CellzDirect (CLD) Gene Expression Assay for sulfotransferase (SULT2A) at 6 hours (AID 2283669);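 note: hits raise transcript level above the DMSO vehicle baseline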
# Outline: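 Primary human hepatocytes from two donor preparations were dosed daily with chemicals or 0.2% DMSO and harvested at 6 h. Transcript induction read by qNPA chemiluminescence, fitted for gain of signal relative to DMSO; morphology-based cytotoxicity annotated.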
# [4] = read-out: glucuronosyltransferase (UGT1A1), UGT1A1 (gene 54658); assay: CLD_UGT1A1_6hr: CellzDirect (CLD) Gene Expression Assay for glucuronosyltransferase (UGT1A1) at 6 hours (AID 2283672)
# Outline: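 Primary human hepatocytes from two donor preparations, dosed with fresh solutions in 0.2% DMSO, harvested at 6 h. UGT1A1 mRNA measured by qNPA chemiluminescence; induction fitted upward versus DMSO.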
# [5] = read-out: xenobiotic metabolism (CYP1A1), CYP1A1 (gene 1543); assay: CLD_CYP1A1_24hr: CellzDirect (CLD) Gene Expression Assay for xenobiotic metabolism (CYP1A1) at 24 hours (AID 2283673);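 note: CYP1A1 mRNA level by quantitative nuclease protection with chemiluminescence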
# Outline: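 Primary human hepatocytes dosed daily with fresh solutions in 0.2% DMSO vehicle. mRNA measured at 24 h by quantitative nuclease protection assay with chemiluminescence; gain-of-signal fit versus DMSO, with morphology-based cytotoxicity flags.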
# [6] = read-out: organic anion transporter (SLCO1B1), SLCO1B1 (gene 10599); assay: CLD_SLCO1B1_6hr: CellzDirect (CLD) Gene Expression Assay for organic anion transporter (SLCO1B1) at 6 hours (AID 2283668);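 note: active means mRNA induction above DMSO baseline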
# Description: as §1, with “plate.CLD_SLCO1B1_6hr” for “plate.CLD_GSTA2_6hr”, “CLD_SLCO1B1_6hr” for “CLD_GSTA2_6hr”, “CLD_SLCO1B1_6hr,” for “CLD_GSTA2_6hr,”, “SLCO1B1.” for “GSTA2.”, “transporter” for “transferase”, “organic anion transporter.” for “alkyl and aryl transferase.”
# Human hepatocyte cultures were treated daily for two consecutive days with fresh dosing solutions containing appropriate concentrations of the 320 ToxCast chemicals (chemical identities were blinded to CellzDirect and other ToxCast collaborators), vehicle control (0.2% DMSO), and positive control inducers as summarized in Table 1. […] These replicate data, coupled with internal replicates designed within the blinded ToxCast chemical library, provided additional data to evaluate interindividual differences between hepatocyte preparations and their potential impact on chemical profiles.Cell morphology and integrity were evaluated using phase-contrast microscopy as an indicator of hepatocyte cell health (Tyson & Green, 1987). Cultures for each treatment group (i.e., media, vehicle [0.2% DMSO], positive control inducers [multiple concentrations], and the ToxCast chemicals [multiple concentrations]) were observed and cell morphology was assessed relative to vehicle control cultures at each harvest time point (0, 6, 24, or 48 h). […]
# [7] = read-out: ABC Transporter (ABCB11), ABCB11 (gene 8647); assay: CLD_ABCB11_6hr: CellzDirect (CLD) Gene Expression Assay for ABC Transporter (ABCB11) at 6 hours (AID 2283675);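 note: hits raise ABCB11 mRNA level so AC50 marks induction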
# Description: CLD_6hr is a cell-based, multiplexed-readout assay that uses hepatocyte, a human liver primary cell, with measurements taken at 6 hours after chemical dosing in a 96-well plate.CLD_ABCB11_6hr is one of 16 assay component(s) measured or calculated from the CLD_6hr assay. It is designed to make measurements of mRNA induction, a form of inducible reporter, as detected with chemiluminescence signals by Quantitative Nuclease Protection Assay (qNPA) technology.Data from the assay component CLD_ABCB11_6hr was analyzed at the endpoint, CLD_ABCB11_6hr, in the positive analysis fitting direction relative to DMSO as the negative control and baseline of activity. […] Furthermore, this assay endpoint can be referred to as a primary readout. […]
# Human hepatocyte cultures were treated daily for two consecutive days with fresh dosing solutions containing appropriate concentrations of the 320 ToxCast chemicals (chemical identities were blinded to CellzDirect and other ToxCast collaborators), vehicle control (0.2% DMSO), and positive control inducers as summarized in Table 1. […] Cultures for each treatment group (i.e., media, vehicle [0.2% DMSO], positive control inducers [multiple concentrations], and the ToxCast chemicals [multiple concentrations]) were observed and cell morphology was assessed relative to vehicle control cultures at each harvest time point (0, 6, 24, or 48 h). […]
smiles,measurement,setting,value
CO/C=C(/C(=O)OC)c1ccccc1COc1cccc(C(F)(F)F)n1,AC50,[1],13.2 µM (active)
C[C@]12CCC(=O)C=C1CC[C@@H]1[C@@H]2CC[C@@]2(C)[C@H]1CC[C@]2(C)O,outcome,[1],inactive
CCC(C)c1cc([N+](=O)[O-])cc([N+](=O)[O-])c1O (centres undefined),outcome,[1],inactive
Cc1cccc(C)c1N,outcome,[1],inactive
Oc1ccc(Cl)cc1Cl,outcome,[1],inactive
O=C(NC(=O)c1c(F)cccc1F)Nc1cc(Cl)c(OC(F)(F)C(F)F)c(Cl)c1,outcome,[1],inactive
Cc1ccccc1[N+](=O)[O-],outcome,[1],inactive
ClC1=C(Cl)[C@]2(Cl)[C@@H]3[C@H]4C[C@H]([C@@H]5O[C@H]45)[C@@H]3[C@@]1(Cl)C2(Cl)Cl,AC50,[1],81.5 µM (active)
Nc1ccc(-c2ccc(N)cc2)cc1,outcome,[1],inactive
Cc1cc2c3c(c1)C(c1ccccc1)=N[C@@H](NC(=O)c1ccncc1)C(=O)N3CC2,outcome,[1],inactive
ClC1=C(Cl)[C@]2(Cl)[C@@H]3[C@@H]4C[C@@H]([C@H]5O[C@@H]45)[C@@H]3[C@@]1(Cl)C2(Cl)Cl,outcome,[1],inactive
CCNc1nc(NC(C)C)nc(SC)n1,outcome,[2],inactive
same,outcome,[1],inactive
same,outcome,[3],inactive
same,outcome,[4],inactive
same,AC50,[5],3.97 µM (active)
CCCN(CCC)N=O,outcome,[1],inactive
CCC(C)(CC)c1cc(NC(=O)c2c(OC)cccc2OC)on1,outcome,[2],inactive
same,outcome,[1],inactive
same,outcome,[6],inactive
same,outcome,[3],inactive
same,outcome,[4],inactive
same,AC50,[5],20 µM (active)
same,outcome,[7],inactive
CN(C)CCO,outcome,[1],inactive
Cc1cc(-c2ccc(N)c(C)c2)ccc1N,outcome,[1],inactive
Nn1cnnc1,outcome,[1],inactive
c1cc2ccc3cccc4ccc(c1)c2c34,outcome,[1],inactive
O=NN(c1ccccc1)c1ccccc1,outcome,[1],inactive
